FLuc inh: Photinus pyralis luciferase inhibition; AID 1347043; purified P. pyralis luciferase, luminescence, biochemical; Potency, µM (doses to about 115 µM), usual class: inhibitors; 76,000 tested, 2.5% active; note: % is set by controls: 0 for no effect and ±100 for the full control effect; nearly all actives have a fitted effect of over 65% in size
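Biochemical qHTS: compound (6-point titration) added to 10uM D-luciferin plus 10uM ATP in Tris acetate pH 7.5 buffer with Mg, Tween-20 and BSA, then purified enzyme at 10nM; light output imaged.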
hNpr1 antagonist: antagonists of human natriuretic peptide receptor Npr1. P16066. HEK293 hNpr1 GloSensor cGMP, ANP-stimulated luminescence. Potency, µM (series often up to 46.3 µM), without a hit: top-dose activity change, negative = inhibition, usual class: inhibitors. 76,000 tested, 1.6% active. AID 1347048; calls by dose curve; note: % is set by controls: 0 for no effect and ±100 for the full control effect; nearly all actives have a fitted effect of over 60% in size
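Compound pre-incubated 30 min at room temperature on GloSensor-loaded HEK293 cells stably carrying hNpr1 and the pGS-40F cGMP biosensor. Stimulation uses hNppA at 0.1 nM final; luminescence is taken at baseline and 20 min post-agonist.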
3T3 cytotox: kills NIH 3T3 cells; 94,000 tested, 4.3% active; Potency, µM (top dose mostly 96.7 µM), inactives show at the top dose activity change, negative = cytotoxicity, most hits filed as inhibitors; AID 1345082; NIH 3T3 viability, CellTiter-Glo ATP luminescence, 48-72 h; note: % is set by controls: 0 for no effect and ±100 for the full control effect; nearly all actives have a fitted effect of over 55% in size
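NIH 3T3 cells at 400 cells/well received 23 nL of compound by pintool and were incubated 48 or 72 h at 37 °C. Viability was read as ATP-coupled CellTiter-Glo luminescence.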
HEK cytotox: HEK 293 cell cytotoxicity; HEK 293 viability, ATP luminescence (CellTiter-Glo), 48-72 h; Potency, µM (series often up to 115 µM), for inactives: at the top dose activity change, negative = cytotoxicity, most hits filed as inhibitors; 94,000 tested, 6.6% active; AID 1345083; note: % is set by controls: 0 for no effect and ±100 for the full control effect; nearly all actives have a fitted effect of over 60% in size
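Cytotoxicity was scored by loss of ATP-coupled luminescence (CellTiter-Glo) in HEK 293 cells. Compound treatment ran 48 or 72 hr at 37 degree Celsius, 5% CO2, 95% humidity.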
GPT2 inhibitor: blocks human glutamate pyruvate transaminase 2 | Potency, µM (doses to about 57.7 µM), for the others: top-dose activity change, negative = inhibition, usual class: inhibitors | Q8TD30 | AID 1671188 | Recombinant GPT2, coupled pyruvate oxidase/HRP Amplex Red fluorescence | 100,000 tested, 0.25% active; note: % is set by controls: 0 for no effect and ±100 for the full control effect; nearly all actives have a fitted effect of over 60% in size
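Fluorescence of coupled pyruvate oxidase/HRP/Amplex Red system (50uM Amplex, 30 min, dark) reports pyruvate formed by GPT2. Enzyme reaction: 10ng/uL GPT2, 2mM L-alanine, 250uM a-KG, 30 min room temperature, pH 7.5; 50uM AOA control.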
Npr1 antag conf: confirmation of human Npr1 natriuretic peptide receptor antagonists; shares compounds with hNpr1 antagonist; HEK293 hNpr1 cGMP GloSensor luminescence, ANP-stimulated; Potency, µM (titrated, usually from 57.6 µM), inactives show at the highest dose activity change, negative = inhibition, most hits filed as inhibitors; 1,400 tested, 76% active; AID 1347044; calls by dose curve; note: nearly all actives have a fitted effect of over 70% in size
NPR2 antag: selectivity test of Npr1 antagonists against human Npr2; shares compounds with hNpr1 antagonist; HEK293 hNpr2 GloSensor cGMP luminescence, CNP-stimulated; Potency, µM (series often up to 57.6 µM), for the others: at the highest dose activity change, negative = inhibition, most hits filed as inhibitors; 1,400 tested, 67% active; calls by dose curve; note: nearly all actives have a fitted effect of over 70% in size
Target sequence (P20594 whole entry, looked up): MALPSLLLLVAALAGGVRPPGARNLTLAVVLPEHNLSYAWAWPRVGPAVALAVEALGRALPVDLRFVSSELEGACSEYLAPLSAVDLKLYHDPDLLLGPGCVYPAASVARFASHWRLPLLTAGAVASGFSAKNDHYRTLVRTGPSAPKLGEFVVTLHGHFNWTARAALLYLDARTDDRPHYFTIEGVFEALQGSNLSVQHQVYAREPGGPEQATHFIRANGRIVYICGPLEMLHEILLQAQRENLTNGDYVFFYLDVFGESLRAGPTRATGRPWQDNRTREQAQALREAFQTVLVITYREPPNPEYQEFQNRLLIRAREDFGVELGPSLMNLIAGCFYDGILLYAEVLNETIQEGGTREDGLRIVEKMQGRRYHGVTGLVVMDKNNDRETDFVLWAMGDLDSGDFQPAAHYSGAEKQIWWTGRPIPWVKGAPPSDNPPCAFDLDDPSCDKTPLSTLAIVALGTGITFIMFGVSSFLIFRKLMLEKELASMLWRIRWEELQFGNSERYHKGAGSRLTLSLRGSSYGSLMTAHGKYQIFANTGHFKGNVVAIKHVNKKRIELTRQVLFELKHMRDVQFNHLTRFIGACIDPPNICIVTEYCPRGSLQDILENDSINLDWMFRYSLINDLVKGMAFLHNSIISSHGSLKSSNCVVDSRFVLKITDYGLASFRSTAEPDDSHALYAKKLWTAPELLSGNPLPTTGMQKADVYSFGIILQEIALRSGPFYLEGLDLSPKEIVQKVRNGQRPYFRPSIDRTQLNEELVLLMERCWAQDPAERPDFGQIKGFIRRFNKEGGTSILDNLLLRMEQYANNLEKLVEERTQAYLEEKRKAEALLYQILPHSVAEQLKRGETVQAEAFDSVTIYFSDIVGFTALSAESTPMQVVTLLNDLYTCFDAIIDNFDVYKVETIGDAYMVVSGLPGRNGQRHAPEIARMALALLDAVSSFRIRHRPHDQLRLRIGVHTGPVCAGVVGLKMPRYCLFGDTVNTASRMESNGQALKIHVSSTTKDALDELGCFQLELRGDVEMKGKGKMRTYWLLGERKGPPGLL
FLuc inh counter: counter-screen for Npr1 antagonists: firefly luciferase inhibitors; purified FLuc enzyme, luminescence, Km substrate; Potency, µM (top dose mostly 57.6 µM), inactives show top-dose activity change, negative = inhibition, actives largely listed as inhibitors; 1,400 tested, 0.7% active; AID 1347047; shares compounds with hNpr1 antagonist; note: 0% is about no effect
GloSensor cGMP: reduces cGMP signal in GloSensor control cells; shares compounds with hNpr1 antagonist; HEK293 GloSensor cGMP, SNP-stimulated, luminescence; Potency, µM (highest dose often 57.6 µM), for inactives: top-dose activity change, negative = inhibition, most hits filed as inhibitors; 1,400 tested, 69% active; AID 1347051; calls by dose curve; note: % is set by controls: 0 for no effect and ±100 for the full control effect; nearly all actives have a fitted effect of over 70% in size
* = called active by the depositor; i = inactive; ? = inconclusive; nt = no result shown; [ ] = remark or other dose. Compounds with a hit are over-represented: about 10% of the library has one in this group of screens. Unless noted, calls come from the whole dose curve; as a rule, active = well fitted curve in the direction sought with a large enough effect; inconclusive = small, poorly fitted or top-dose-only effect, or another doubt; inactive = no such curve, though single readings can be large; an effect the other way counts as inactive or inconclusive. Potency is the fitted concentration of half-maximal effect.

SMILES	FLuc inh	hNpr1 antagonist	3T3 cytotox	HEK cytotox	GPT2 inhibitor	Npr1 antag conf	NPR2 antag	FLuc inh counter	GloSensor cGMP
COc1ccc(C(=O)Nc2nc3c(s2)C[C@@H]2[C@](C)(CO)[C@H](O)CC[C@@]2(C)[C@@H]3CC(=O)NC2CCCC2)cc1	i	-10%	?	-19%	5%	nt	nt	nt	nt
O=C1Cc2c(-c3ccccc3OCc3ccccc3)n[nH]c2CN1CCOc1ccccc1	i	-18%	?	?	-5%	nt	nt	nt	nt
O=C(c1cccc2[nH]ccc12)N1CCCC(n2cc(-c3nc(C4CC4)no3)nn2)C1 (stereo unspecified)	i	11µM*	?	?	i	27µM*	?	-1%	?
COc1ccc(CN2CCCn3nc(C)c(-c4ccccc4Oc4ccccc4)c32)cc1O	i	2.5µM*	11µM*	20µM*	i	22µM*	22µM*	3%	4.8µM*
O=C(c1cccc2[nH]ccc12)N1CCC2(CC1)N=C(c1ccc(Cl)cc1)NO2	i	11µM*	?	?	0%	19µM*	22µM*	-16%	17µM*
Cc1nc(-c2c3n(c(=O)n(Cc4ccc(F)cc4)c2=O)CCCC3)no1	i	0%	-10%	1%	-2%	nt	nt	nt	nt
COc1ccc(CC(=O)Nc2ccc([C@@H](O)[C@H]3COCC(=O)N3Cc3ccc(C(F)(F)F)cc3)cc2)cc1	i	-25%	?	32µM*	-5%	?	-18%	-1%	-26%
CC(=O)N[C@H]1CC[C@]2(C)CC[C@@H](C(C)C(=O)NC3CCCCC3)[C@H](O)[C@H]2[C@@H]1C (stereo partly specified)	i	-1%[70.6 µM]	-13%[174 µM]	4%[172 µM]	-29%[88.5 µM]	nt	nt	nt	nt
COc1ccc(OC)c(CNC(=O)c2cccc3c2CCN3C(=O)c2ccc(F)cc2)c1	i	?	?	?	-12%	?	?	4%	?
Cc1nc(CN2C(=O)OC3(CCN(Cc4c[nH]c5ccccc45)CC3)C2(C)c2ccccc2)cs1 (stereo unspecified)	i	-21%	20µM*	?	i	?	?	1%	1%
O=C1COc2ccc(Nc3ccccc3)nc2CN1Cc1ccccc1	i	-3%[70.6 µM]	?	?	-7%[88.5 µM]	nt	nt	nt	nt
CN(C)c1ccc(NC(=O)c2cc(-c3ccc(C(F)(F)F)cc3)nc3c2cnn3C)cc1	nt	nt	-31%	-3%	nt	nt	nt	nt	nt
COc1ccc2ccc(OCc3nc(C(=O)N4CCCC(C(N)=O)C4)co3)cc2c1 (stereo unspecified)	i	11µM*	?	?	-6%	14µM*	19µM*	-19%	11µM*
Cc1nc(CC(=O)NC2CCCc3c2cnn3-c2ccc(C(C)(C)C)cc2)cs1 (stereo unspecified)	?	?	?	?	0%	nt	nt	nt	nt
O=C(CCC1CCCN(S(=O)(=O)c2ccccc2)C1)NCC1CCCCC1 (stereo unspecified)	i	?	?	?	i	nt	nt	nt	nt
Cc1n[nH]c(C)c1Cc1ccc(C(=O)N2CCC(CCOc3ccc(F)cc3)C2)o1 (stereo unspecified)	i	16µM*	35µM*	22µM*	i	24µM*	24µM*	7%	22µM*
Cc1nn2c(c1-c1ccccc1Oc1ccccc1)N(Cc1cccc(O)c1)CCC2	i	2.5µM*	14µM*	22µM*	-13%[88.5 µM]	11µM*	25µM*	0%[86.2 µM]	11µM*
CCC1Oc2ccc(NC(=O)c3c(F)cccc3F)cc2CN(Cc2ccc(F)cc2Cl)C1=O (stereo unspecified)	i	-3%	?	?	i	nt	nt	nt	nt

Compound activity: PubChem BioAssay, National Center for Advancing Translational Sciences (NCATS)
